Measured values published in PubChem BioAssay (NCATS).
Where “and” joins values, the source holds several entries; their conditions need not be identical. Identical values can stand only once. Results filed as inconclusive are left out. Values without a mark were called inactive. Calls of active or inactive are those of the source. The call rests on the fitted dose curve; in most records, active means well fitted inhibition curve with a large enough effect; inconclusive means small, poorly fitted or top-dose-only effect; inactive means no such curve, though single readings can be large or run the other way.

What follows are molecules tested against Cytochrome P450 2C19 (Homo sapiens) (UniProt P33261) (assay: qHTS Assay for Inhibitors and Substrates of Cytochrome P450 2C19 (AID 899; further: nearly all actives have a fitted effect of over 60% in size)). Details: recombinant CYP2C19, luciferin-H EGE luminescence; series mostly up to 57.1 µM; activity, negative = inhibition: at the top concentration.
Sequence of Cytochrome P450 2C19 (Homo sapiens) (P33261 whole entry, looked up): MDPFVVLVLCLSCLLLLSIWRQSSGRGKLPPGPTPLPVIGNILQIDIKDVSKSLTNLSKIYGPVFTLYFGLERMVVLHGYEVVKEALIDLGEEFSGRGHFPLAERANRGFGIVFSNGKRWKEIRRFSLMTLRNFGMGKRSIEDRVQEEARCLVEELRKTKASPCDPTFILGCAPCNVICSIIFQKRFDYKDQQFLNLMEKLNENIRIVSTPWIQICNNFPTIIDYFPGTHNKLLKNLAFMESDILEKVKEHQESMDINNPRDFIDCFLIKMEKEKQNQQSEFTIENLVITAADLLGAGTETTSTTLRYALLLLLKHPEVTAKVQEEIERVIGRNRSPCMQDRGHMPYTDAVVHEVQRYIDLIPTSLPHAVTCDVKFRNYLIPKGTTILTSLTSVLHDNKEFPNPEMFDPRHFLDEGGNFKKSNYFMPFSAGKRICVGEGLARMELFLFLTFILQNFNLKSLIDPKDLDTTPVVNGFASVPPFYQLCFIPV
Protocol: NIH Molecular Libraries Screening Centers Network [MLSCN]
NIH Chemical Genomics Center [NCGC]
The P450 gene superfamily is involved in the metabolism and clearance of xenobiotics. This assay used human CYP2C19 to measure the hydroxylation of ethylene glycol ester of 6' deoxyluciferin (Luciferin-H EGE; […]) to luciferin. The luciferin is then measured by luminescence after the addition of a luciferase detection reagent. Luciferin-H EGE concentration in the assay was equal to its KM for CYP2C19. Inhibitors and some substrates limit the production of luciferin, and decrease measured luminescence.
NCGC Assay Protocol Summary:
Two uL of enzyme and substrate mix (final concentrations: 5nM CYP2C19, 10uM Luciferin-H EGE, 50mM KPO4) were dispensed into a white, solid bottom 1536-well microtiter plate. 23nL of compound was transferred by a pin tool. The plate was incubated at 37C for 10 min. Two uL of an NADPH regeneration solution (Promega supplied reagent) was dispensed and the reaction was allowed to continue for 60 min at 37C. Then the reaction was stopped by reconstituted luciferin detection buffer. After another 20 min of incubation the plate was read on the ViewLux (Perkin Elmer) at 60 sec exposure and 2x2 binning. This protocol was carried out with Promega-Glo reagents and further information can be found at http://www.promega.com/tbs/tb325/tb325.pdf. Data were normalized to the to AC100 inhibition (57uM ketoconazole).
Keywords: P450, CYP2C19, Luciferase, MLSMR, MLSCN, NIH Roadmap, qHTS, NCGC
On the % scale 0 is the no-effect control and ±100 the full control effect; potency means the concentration at half of the fitted maximal effect.

Row | Structure (SMILES) | Potency | activity, negative = inhibition
1 | Clc1ccccc1-c1cncnc1NCCc1cnc[nH]1 | 0.0126 µM (active) | 
2 | C=C1C/C(=C\C)C(=O)O[C@@H]2CCN3CC=C(COC(=O)[C@@]1(C)O)[C@H]23 |  | 45.6% [at 25.6 µM]
3 | c1cncc([C@H]2CCCCN2)c1 | 5.01 µM (active) | 
4 | Cc1nc2cnc(N3CCNCC3)nc2n(C)c1=O |  | 15.6%
5 | Cc1c(O)c(=O)ccn1C |  | 86.4% [at 11.4 µM]
6 | CCC[C@@](C)(COC(N)=O)COC(=O)NC(C)C |  | -27.5%
7 | CCN1C[C@]2(C)CC[C@H](OC)[C@@]34[C@@H]2[C@H](OC(C)=O)[C@]2(OCO[C@@]25C[C@@H](OC)[C@@H]2C[C@@]3(O)[C@H]5[C@@H]2OC)[C@H]14 |  | 61.1% [at 25.6 µM]
8 | O=C(c1ccco1)N1CCC[C@@]2(CCN(Cc3ccncc3)C2)C1 | 2.51 µM (active) | 
9 | C[C@@]12CC[C@H]3[C@@H](CC[C@@H]4C[C@H]5S[C@H]5C[C@]43C)[C@H]1CC[C@H]2O | 0.0631 µM (active) | 
10 | CC1=NCCc2c1[nH]c1cc(O)ccc21 |  | -8.39%
11 | CC[C@@H](CO)NC(=O)[C@H]1C=C2c3cccc4c3c(cn4C)C[C@H]2N(C)C1 | 0.126 µM (active) | 
12 | CN(C)C(=O)Oc1cc(OC(=O)N(C)C)cc([C@@H](O)CNC(C)(C)C)c1 |  | 46.7% [at 25.6 µM]
13 | S=C(S)N1CCCC1 | 3.98 µM (active) | 
14 | CC(C)NC(=O)N1CC[C@@]2(CCCNC2)C1 |  | -37.1%
15 | CN1CC[C@]2(C)c3cc(O)ccc3N(C)[C@@H]12 | 12.6 µM (active) | 
16 | O=C1C=C2C=C[C@H]3C[C@@]2(O1)[C@H]1CCCCN31 |  | 41.3%
17 | CNC[C@H](O)c1ccc(O)cc1 |  | 2.99%

Row | Structure (SMILES) | Potency | activity, negative = inhibition
18 | COc1ccc(C[C@H]2c3cc(OC)c(OC)cc3CCN2C)cc1OC |  | -34.5%
19 | COc1cc2c(cc1O)C[C@H]1c3c(cc(O)c(OC)c3-2)CCN1C |  | -6.41%
20 | COc1cc(CNC(=O)CCCC/C=C\C(C)C)ccc1O | 10 µM (active) | 
21 | CN(C)[C@@H]1C(=O)C(C(N)=O)=C(O)[C@]2(O)C(=O)C3=C(O)c4c(O)cccc4[C@@](C)(O)[C@@H]3C[C@@H]12 |  | 32.1%
22 | COc1cc2c(cc1OC)[C@H](C)NCC2 |  | -12.5%
23 | COc1ccc2c(c1O)-c1c(OC)c(OC)cc3c1[C@H](C2)N(C)CC3 |  | 22.9%
24 | C[N+]1=Cc2cc3c(cc2CC1)OCO3 |  | -36.6%
25 | N#Cc1cccc(NC(=O)N2CC[C@@]3(CCCN(C(=O)Oc4ccccc4)C3)C2)c1 |  | 161%
26 | C[C@@]12CC[C@H](O)C[C@@H]1CC[C@H]1[C@@H]2C[C@@H](O)[C@]2(C)[C@@H](C3=CC(=O)OC3)CC[C@]12O |  | 49.9% [at 25.6 µM]
27 | COc1cc2c(c(OC)c1OC)-c1ccc(O)c(=O)cc1[C@@H](NC(C)=O)CC2 |  | -36.4%
28 | CO[C@@H](C)[C@](O)(C(=O)OCC1=CCN2CC[C@@H](O)[C@H]12)C(C)C |  | 71.8% [at 25.6 µM]
29 | Cc1ccccc1-c1cncnc1NCCc1cnc[nH]1 | 0.0501 µM (active) | 
30 | c1ccc(CN2CCC3(CCNCC3)CC2)cc1 | 5.01 µM (active) | 
31 | COc1ccc2c(c1OC)C(=O)O[C@H]2[C@H]1c2cc3c(cc2CCN1C)OCO3 | 1.26 µM (active) and 79.4 nM (active) | 
32 | CN1CCc2cc3c(cc2[C@@H]1[C@@H]1OC(=O)c2c1ccc1c2OCO1)OCO3 | 398 nM (active) and 50.1 nM (active) | 
33 | COc1ccc2c(c1OC)CN1CCc3cc4c(cc3[C@H]1C2)OCO4 | 1.26 µM (active) | 
